40 molecules from ChEMBL document CHEMBL3433997, “St. Jude Leishmania screening dataset” (2016) can be followed below.

The structures appear in SMILES notation.

Sequence of Solute carrier family 2, facilitated glucose transporter member 1 (Homo sapiens) (P11166 whole entry): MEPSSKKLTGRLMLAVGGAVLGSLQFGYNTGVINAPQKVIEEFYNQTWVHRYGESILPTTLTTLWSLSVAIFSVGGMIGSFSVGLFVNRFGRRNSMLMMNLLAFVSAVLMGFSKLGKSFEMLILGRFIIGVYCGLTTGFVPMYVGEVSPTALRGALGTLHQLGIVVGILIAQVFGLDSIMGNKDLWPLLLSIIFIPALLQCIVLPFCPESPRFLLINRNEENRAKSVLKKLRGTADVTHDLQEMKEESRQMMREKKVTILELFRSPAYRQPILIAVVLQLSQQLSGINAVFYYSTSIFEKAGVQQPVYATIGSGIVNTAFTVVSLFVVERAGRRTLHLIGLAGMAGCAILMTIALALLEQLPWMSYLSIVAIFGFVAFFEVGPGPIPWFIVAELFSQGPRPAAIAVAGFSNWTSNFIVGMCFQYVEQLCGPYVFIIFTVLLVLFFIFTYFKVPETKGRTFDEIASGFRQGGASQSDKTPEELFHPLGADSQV

This assay concerns the target Solute carrier family 2, facilitated glucose transporter member 1 (Homo sapiens) (UniProt P11166). Put plainly: ST_JUDE_LEISH: Cytotoxicity at 2uM final concentration against transgenic Leishmania Mexicana promastigotes LmGLUT1 that are glucose transport deficient and complemented with the human glucose transporter GLUT1. Activity is measured by DNA content using SYBR green in vitro. It is filed as functional.
On to `C(=N\Nc1nccc2sc(-c3cccnc3)cc12)/c1ccncc1`, for which the inhibition (as a rule, the drop in the measured response relative to a control, in per cent) came to 5.3%.
Consider `O=C(Nc1ccc(Cl)c(C(F)(F)F)c1)c1ccc(Cl)c([N+](=O)[O-])c1`, for which the inhibition turned out to be 6.41%.
As for `FC(F)(F)c1ccc2c(NN=Cc3cccc(Cl)c3)ccnc2c1`, the inhibition turned out to be 5.93%.
With `CO/C(=C\C=C\c1cc2cc(Cl)c(Cl)cc2[nH]1)C(=O)NCCCNC12CC3CC(CC(C3)C1)C2` the figure was 3.15%; with `Cc1nc(C)c(-c2ccc(Oc3ccc(Cl)c(Cl)c3)cc2)c(O)c1Br`, 0.19%.
On to `N=c1n(Cc2ccccc2)c2ccccc2n1CC(O)c1ccc(Cl)cc1` (stereo not given), for which the inhibition was 1.36%.
For the molecule `C=CCOc1ccc(C(=O)Nc2nonc2-c2ccc(OC)c(OC)c2)cc1`, the inhibition is 1%.
For `Fc1ccc2[nH]c(-c3cccc(-c4ccc(CNCc5ccccc5)cc4)c3)nc2c1`, the inhibition was found to be 7.37%.
In the case of `Oc1ccc2[nH]c(-c3cccs3)nc2c1CN1CCC(O)(c2ccccc2)CC1`, the inhibition came to 10.6%.
As for `O=C(Nc1ccc(NC2=NCCN2)cc1)c1ccc(C(=O)Nc2ccc(NC3=NCCN3)cc2)cc1`, the inhibition turned out to be 17.6%.
Regarding `CC(=O)NCC(=O)NC1=NC(=N)N(OCc2ccc3ccccc3c2)C(C)(C)N1`, the inhibition came to 2.26%.
With `COc1cccc(NC(=O)c2ccc(NCCCN3CC(C)CC(C)C3)c([N+](=O)[O-])c2)c1` (stereo not given) the figure was 6.83%; with `Oc1ccc(CCNCCCCCCNCCc2ccc(Cl)c3ccccc23)cc1O`, -0.26%; with `COc1ccc2ncc(F)c([C@@H](O)CN3CCC(NCc4cc5c(cn4)OCCO5)CC3)c2c1`, 2.51%.
In the case of `Oc1ccc(CCNc2nc(NCc3ccccc3-c3ccccc3)nc(N3CCCNCC3)n2)cc1`, the inhibition was 0.19%.
With `CC(=O)N(C)c1cccc(C(=O)Nc2cccc(-c3ccc(-c4nc5cc(C(F)(F)F)ccc5[nH]4)cc3)c2)c1`, the inhibition is 4.32%.
With `c1ccc(CNCc2cccc(-c3ccc(-c4nc5ccccc5[nH]4)s3)c2)cc1`, the inhibition was determined as 4.03%.
For `CCC[C@@H]([C@@H](CC1CCCCC1)C(=O)NC(C(=O)Nc1nccs1)C(CC)c1ccccc1)N(O)C=O` (stereo not given in full), the inhibition stood at 0.29%.
On to `Oc1ccc(CCNc2nc(NCc3ccccc3-c3ccc(F)cc3)nc(N3CCNCC3)n2)cc1`, for which the inhibition is -6.17%.
For the molecule `O=C(Nc1cccc(C(F)(F)F)c1)c1ccc(S(=O)(=O)NCC2CCCN(CC3CCCCC3)C2)cc1` (stereo not given), the inhibition came out at 1.23%.
In the case of `COc1ccc2[nH]ccc(=NN=Cc3cccc(Cl)c3)c2c1` it was 15.1%; in that of `COc1ccc(NC(=O)/C=C/c2ccc(-c3ccc(-c4noc(C)n4)cc3)cc2)cc1OCCN(C)C`, -0.19%.
For the molecule `Cc1cccc2nc(-c3ccc(-c4cccc(NC(=O)C(C)CN5CCN(C)CC5)c4)cc3)[nH]c12` (stereo not given), the inhibition turned out to be 3.33%.
With `CC1(C)NC(N)=NC(=N)N1OCCc1ccc(N)cc1`, the inhibition is 5.6%.
For `CCNc1cc(C(=O)N[C@@H](Cc2ccccc2)[C@H](O)CNC(C)(C)CSCC(C)C)cc(N2CCCC2=O)c1`, the inhibition stood at 1.84%.
Regarding `CN1CCN(c2ccc(-c3cc(-c4ccncc4)c(-c4ccc(Cl)c(O)c4)o3)cc2)CC1`, the inhibition was -0.86%.
Turning to `COc1cccc(C(=O)NCc2nnc(S)n2-c2ccc(Cl)c(Cl)c2)c1`, the inhibition is -0.13%.
As to `Nc1nccc2ccc(-c3ccc(OCc4ccccc4)cc3)cc12`, the inhibition came out at 0.87%.
For the molecule `COCC(C)n1c(SCC(=O)Nc2cc(C(F)(F)F)ccc2Cl)nc2ccccc2c1=O` (stereo not given), the inhibition stood at 6.25%.
In the case of `COc1ccc(-c2ccc(NC(=O)c3ccc(Cl)cc3)cc2)cc1CN1CCCN(C)CC1`, the inhibition was 5.26%.
As for `O=C(Nc1ccccc1)N(Cc1ccccc1-c1cccc(CNCCc2ccccc2)c1)C1CCN(Cc2ccccc2)CC1`, the inhibition is -1.02%.
`O=C1CSc2ccc(CNC3CCN(CCc4c(Cl)cnc5ccc(Cl)cc45)CC3)nc2N1`: the inhibition was found to be 0.88%.
As to `O=C(NCc1cccs1)[C@H](Cc1ccccc1)Nc1ccnc(NCC2CCCCC2)n1`, the inhibition came out at 11.9%.
Turning to `COc1ccc(S(=O)(=O)Nc2cc(C)cc(Br)c2OC)cc1N1CCN(C(=O)C(Cl)(Cl)Cl)CC1`, the inhibition is 0.75%.
Take `CNC(=O)c1cc(NCCCNCc2ccc(Cl)c(C(F)(F)F)c2)nc2ccccc12`: the inhibition is -1.98%.
In the case of `CSc1ccc2nccc(Nc3ccc(Oc4ccccc4)cc3)c2c1`, the inhibition came to 5.73%.
With `Cc1cc2nc(-c3ccc(/C=C/C(=O)NCCCc4ccccc4)cc3)[nH]c2cc1C`, the inhibition came to 4.43%.
Take `COc1ccc2c(c1CNCCCCCCNCc1c(OC)ccc3c1CCCC3)CCCC2`: the inhibition was 11.1%.
On to `CN1CCN(c2ccnc3ccc(NC(=O)Nc4cccc5c(Br)cccc45)cc23)CC1`, for which the inhibition came to 0.91%.
As to `CCn1c(=O)c(C(=O)Nc2cc(Cl)c(OC)cc2OC)nc2ccccc21`, the inhibition came out at 11.7%.
